The values that follow come from PubChem BioAssay.

SMILES strings stand for the structures.

This assay can be described thus: reducers of endogenous Her2 protein level, primary screen, SKBR3 breast tumor cells, AlphaScreen, ATP viability (AID 461).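 Note: percent of carrier control wells set as 100% viability.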 The settings on record: 18-24 h, measured here: SKBR3 viability, ATP luminescence, at 10 µM. Background: Bead proximity is the source of the signal in Alpha formats.
As to `O=C(Cn1cc2c(n1)CCCCC2)N1CCc2ccccc21`, the viability worked out at 85.5%.

For `CC(C)c1nccn1S(=O)(=O)c1cc(Cl)ccc1Cl`, the viability came out at 104%.

With `CC(=O)Nc1cccc(NC(=O)CSc2nn3c(=O)c(C)nnc3s2)c1`, the viability was 100%.

For the compound `CCOc1ccc2nc(Nc3nc4c(c(=O)[nH]3)CCC4)nc(C)c2c1`, the viability worked out at 99.5%.

Consider `C(=N\c1c(-c2ccccc2)nc2n1CCS2)/c1ccccc1`, for which the viability came out at 102%.

With `CCN(CC)S(=O)(=O)c1ccc2oc(C(=O)N3CCOCC3)c(C)c2c1`, the viability is 79.5%.

For `CCOC(=O)C1CCN(Cc2ccc(OC)c(C)c2OC)CC1`, the viability amounted to 88.5%.

With `Cc1cc(N)n2nc(-c3ccccc3)cc2n1`, the viability amounted to 95%.

For the compound `Cc1nnc(SCC(=O)Nc2sc3c(c2C#N)CCCC3)[nH]c1=O`, the viability was found to be 95.5%.

Regarding `Cc1cc(NC(=O)COc2cccc(C)c2C)no1`, the viability is 96%.

Regarding `Cc1cc(C)c(NC(=O)CSc2nc3c(c(=O)n2C)SC(C)C3)c(C)c1` (centres undefined), the viability amounted to 93.5%.

Turning to `CC(=O)c1ccc(OCC(O)CN2CCN(CCO)CC2)cc1` (centres undefined), the viability amounted to 116%.

Consider `CCn1cc(C(=O)NCC2CCCO2)c(=O)c2cc(S(=O)(=O)N(C)C)ccc21` (centres undefined), for which the viability was 85.5%.

As to `C=CCSc1nc(N)c2c(C)c(C)sc2n1`, the viability is 98.5%.

For the compound `CC1CCCN(C(=O)c2cc3c(-c4ccc(Cl)cc4)nn(C)c3s2)C1` (centres undefined), the viability worked out at 89%.

In the case of `COc1cccc2cc(C(=O)OC3CCN(C)CC3)c(=O)oc12`, the viability was found to be 96%.

In the case of `COC(=O)c1cn(C(=O)c2ccc(Br)o2)c2ccccc12`, the viability was 89%.

Turning to `COc1cc(NC(=O)C2C3C=CC(C3)C2C(=O)O)c(OC)cc1Cl` (centres undefined), the viability was found to be 86%.

`COc1ccc(C2CC(c3ccc(C)cc3)Nc3ncnn32)cc1` (centres undefined): the viability was 106%.

A word on the viability: it is a read-out of living cells in per cent, often relative to untreated cells.
